Bioassay records from PubChem.
NOMO-1 viab – STK33 inhibitor candidate reducing NOMO-1 cell viability. NOMO-1 AML viability, CellTiter-Glo luminescence, 72 h. inhibition, % (test concentration not listed). actives 7.5% (n = 37,000); in the data active means inhibition above about 80%
STK33 inh – inhibitors of human STK33 kinase | Q9BYT3 | ADP-Glo luminescence, MBP substrate | inhibition, % at 12.5 µM | actives 0.44% (n = 27,000) | AID 2322; in the data active means inhibition above about 20%
Target sequence (Q9BYT3 whole entry, looked up): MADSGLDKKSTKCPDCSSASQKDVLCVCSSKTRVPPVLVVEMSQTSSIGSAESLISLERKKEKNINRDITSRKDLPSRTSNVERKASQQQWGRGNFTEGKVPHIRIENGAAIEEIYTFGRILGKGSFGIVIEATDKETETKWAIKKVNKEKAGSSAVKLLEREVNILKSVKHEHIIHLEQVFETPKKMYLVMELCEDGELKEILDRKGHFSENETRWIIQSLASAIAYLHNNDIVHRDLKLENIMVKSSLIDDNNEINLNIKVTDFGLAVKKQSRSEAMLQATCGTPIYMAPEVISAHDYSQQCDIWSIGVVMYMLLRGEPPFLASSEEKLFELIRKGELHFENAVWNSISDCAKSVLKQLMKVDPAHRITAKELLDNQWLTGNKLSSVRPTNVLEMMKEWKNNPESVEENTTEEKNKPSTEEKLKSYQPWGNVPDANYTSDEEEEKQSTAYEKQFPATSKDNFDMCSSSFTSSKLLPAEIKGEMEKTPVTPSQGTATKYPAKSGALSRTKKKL
PD-1 reverse act – activators reversing PD-1 mediated T-cell inhibition | primary human CD4 T cells, PD-L1 beads, CellTiter-Glo 96 h | activation, % (test concentration not listed) | 29,000 tested, under 10 active | AID 2316; call rule not given here;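 further: 0% = median vehicle wells and 100% = positive control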
The depositor's hits bear a star; . = no result shown. Only a selection was taken, and hits are over-represented in it overall.

SMILES	NOMO-1 viab	STK33 inh	PD-1 reverse act
CS(=O)(=O)N(CC(=O)Nc1ccc(Br)cc1)c1ccc(Cl)cc1Cl	23	3	-1
COc1ccc2c(c1)O[C@@H]1COc3cc4c(cc3[C@]1(O)C2=O)OCO4	8	-2	-1
Cc1ccn2cc(-c3cccc(NS(=O)(=O)c4cccc([N+](=O)[O-])c4)c3)nc2c1	38	2	2
CN1CCN(CCCN2C(=O)CSC2c2ccc(F)cc2)CC1 (stereo not drawn)	4	.	1
COc1ccc(CN(C)C[C@@H]2Oc3ccc(NC(=O)Nc4cccc5ccccc45)cc3CC(=O)N([C@@H](C)CO)C[C@@H]2C)cc1	25	-3	.
Cc1onc(-c2c(Cl)cccc2Cl)c1C(=O)ON1C(=O)CCC1=O	70	.	-1
COc1ccc(NC(=O)CSc2nnc(C)n2-c2ccc(C)c(C)c2)cc1	15	-5	-1
COc1ccc(Oc2c(C(F)(F)F)oc3cc(OCC(=O)Nc4ccccc4F)ccc3c2=O)cc1	96*	6	-7
COc1cc(-n2nnnc2SCC(=O)Nc2cccc(Cl)c2Cl)c(OC)cc1Cl	46	4	-1
C[C@@H]1CN([C@@H](C)CO)C(=O)Cc2cc(NC(=O)Nc3ccc(C(F)(F)F)cc3)ccc2O[C@@H]1CN(C)Cc1ccc(Oc2ccccc2)cc1	128*	3	-1
O[C@@H]1[C@@H](O)C=C2CCN3Cc4cc5c(cc4[C@H]1C23)OCO5 (stereo partly drawn)	114*	-5	.
CS(=O)(=O)N(CC(=O)Nc1cccc(Br)c1)c1ccc(F)c(Cl)c1	45	2	-6
COc1ccc(CN(C)C[C@@H]2Oc3ccc(NS(=O)(=O)c4c(C)noc4C)cc3C(=O)N([C@@H](C)CO)C[C@H]2C)cc1	-1	.	0
COc1cc2c(NC(C)=O)c(CN(C)C)oc2c(Cl)c1Cl	22	.	0
C[C@@H]1CN([C@H](C)CO)C(=O)c2cccc(NC(=O)C3CC3)c2O[C@@H]1CN(C)Cc1ccc(-c2ccccc2)cc1	17	.	2
C[C@@H]1CN([C@@H](C)CO)C(=O)c2cc(NC(=O)Cc3cn(C)c4ccccc34)ccc2O[C@@H]1CN(C)Cc1ccccc1	63	.	-4
C[C@H](CO)N1C[C@H](C)[C@H](CN(C)C(=O)Nc2cccc3ccccc23)Oc2c(NC(=O)Nc3ccc(C(F)(F)F)cc3)cccc2C1=O	77	.	.
Cc1noc(C)c1S(=O)(=O)Nc1ccc2c(c1)C(=O)N([C@H](C)CO)C[C@H](C)[C@@H](CN(C)C(=O)Nc1ccc(C(F)(F)F)cc1)OCCCC[C@@H](C)O2	115*	-1	-2
S=c1nc(-c2ccccc2)n(-c2ccc(Br)cc2)c2c1CCCC2	35	.	-1
Cc1cccc(C)c1NC(=O)CSc1nnnn1-c1c(C)cccc1C	34	-2	2
Cc1ccc(-c2nc3ccccc3[nH]2)cc1NC(=O)COc1ccccc1[N+](=O)[O-]	119*	9	-14
C[C@H]1CN([C@@H](C)CO)C(=O)Cc2cc(NC(=O)CCCCCC(=O)Nc3ccccc3N)ccc2O[C@@H]1CN(C)Cc1ccc(Cl)c(Cl)c1	92*	.	0
CCn1c(SCC(=O)Nc2cccc(Cl)c2Cl)nc2ccccc2c1=O	52	.	-1
NC(CC(=O)O)c1cccc([N+](=O)[O-])c1 (stereo not drawn)	-16	13	3
C[C@H]1OC(=O)c2c(O)ccc(O)c2[C@H]1O	.	-9	.
SMILES	NOMO-1 viab	STK33 inh	PD-1 reverse act
CC(=O)c1cccc(NC(=O)CSc2nc(-c3ccc(F)cc3)cs2)c1	12	0	-1
Cc1ccc(NC(=O)COc2ccc3ccccc3c2Br)c([N+](=O)[O-])c1	-2	-3	2
Cc1n[nH]c(C)c1C(=O)CC1(O)C(=O)N(Cc2ccccc2)c2ccccc21 (stereo not drawn)	5	-1	2
COc1cc2ncnc(Nc3cccc(O)c3)c2cc1OC	-4	43*	-1
C[C@H]1CN([C@@H](C)CO)C(=O)Cc2cc(NS(=O)(=O)c3ccc(F)cc3)ccc2O[C@@H]1CN(C)Cc1ccc(-c2ccccc2)cc1	122*	3	.
COc1ccc(CSc2nnc(CSc3cccs3)n2C)cc1	16	.	1
O=C(OCc1cccc([N+](=O)[O-])c1)c1ccc(NC(=O)c2ccco2)cc1	2	-5	.
C[C@@H]1CN([C@H](C)CO)C(=O)c2cc(NS(=O)(=O)c3cccs3)ccc2O[C@H]1CN(C)Cc1ccc(-c2ccccc2)cc1	20	.	.
CC(=O)OC[C@]12[C@H](OC(C)=O)[C@@H](OC(C)=O)[C@@H]3[C@@H](OC(C)=O)[C@@]14O[C@@]3(C)COC(=O)c1cccnc1[C@H](C)[C@@H](C)C(=O)O[C@@H]([C@H](O)[C@@H]2OC(=O)c1ccccc1)[C@]4(C)O	.	-7	.
Cc1c(CO)c2ccccc2n1Cc1ccccc1C#N	121*	4	-5
CN1/C(=C2/SC(=S)N(c3ccccc3)C2=O)Sc2ccccc21	14	.	0
CS(=O)(=O)N(CC(=O)Nc1ccc(Br)cc1F)c1ccc(F)c(Cl)c1	15	2	.
CCn1c(SCC(=O)Nc2ccc3c(c2)OCCO3)nnc1-c1ccccc1	27	1	1
CCC(C)C(O)C(C)(O)/C=C/C1=CC2=C(Cl)C(=O)C(C)(O)C(OC(C)=O)C2CO1 (stereo not drawn)	120*	-1	-1
CC(=O)c1ccc(NC(=O)CNS(=O)(=O)c2cccc(Cl)c2)cc1	21	-1	1
O=C(CC(Sc1ccc(Br)cc1)C(=O)O)c1ccc(Cl)cc1 (stereo not drawn)	115*	.	-7
CSc1ccc(C2N[C@@H](C(=O)O)C(C)(C)S2)cc1 (stereo partly drawn)	-7	.	-1
